Source: PubChem BioAssay (several laboratories)
Bim-Mcl-1: human Bim-Mcl-1 interaction inhibition. Q07820. Bead-based flow cytometry, Bim peptide-Mcl-1 binding. AID 1009. 190,000 tested, 0.1% active. inhibition, % at 10 µM; in the data active means inhibition above about 40%;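 further: 0% = no compound tracer wells and 100% = peptide blocker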
Mcl1 Noxa PPI: disrupts binding of human Mcl-1 to Noxa peptide | Q07820 | TR-FRET Mcl-1/Noxa peptide binding, 2 h | inhibition, % at 21.7 µM | 220,000 tested, 1.5% active;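 active means compounds that cut the protein-peptide binding signal by more than 50% relative to plate controls in a single-dose test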;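 further: His-tagged Mcl-1 with rhodamine Noxa BH3 peptide and terbium anti-His antibody; 0% = Mcl-1 plus Noxa peptide wells and 100% = peptide-only wells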
Mcl1-Bid inh: Mcl-1/Bid interaction inhibition | Q07820 | TR-FRET Mcl-1/Bid-Dy647 peptide binding, 1536-well | inhibition, % at 21.7 µM | 220,000 tested, 0.97% active;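 active means compounds that cut the binding signal by more than half at the single screening dose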;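 further: His-tagged Mcl-1 with europium anti-His antibody binding Bid BH3 peptide; 0% = Mcl-1 plus peptide wells and 100% = peptide-only wells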
14-3-3 Bad PPI: disrupts binding of bovine 14-3-3 zeta to phospho-Bad peptide | TR-FRET 14-3-3zeta/Dy647-pBad peptide displacement, 1 h | inhibition, % at 21.7 µM | 220,000 tested, 0.71% active;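 active means inhibition above about 70%, limit read from the data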;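 further: 0% = full 14-3-3 plus peptide FRET controls and 100% = background without 14-3-3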
eIF4E 4G PPI: eIF4E/eIF4G interaction inhibition in translation initiation. P63073+Q04637. 220,000 tested, 0.37% active. TR-FRET eIF4E-eIF4GI(517-606) binding, 2 h. AID 782. inhibition, % at 21.7 µM;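 further: 0% = full FRET control wells and 100% = background wells lacking eIF4GI fragment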
Target sequence (P63073 whole entry, looked up, the tested form may be a part): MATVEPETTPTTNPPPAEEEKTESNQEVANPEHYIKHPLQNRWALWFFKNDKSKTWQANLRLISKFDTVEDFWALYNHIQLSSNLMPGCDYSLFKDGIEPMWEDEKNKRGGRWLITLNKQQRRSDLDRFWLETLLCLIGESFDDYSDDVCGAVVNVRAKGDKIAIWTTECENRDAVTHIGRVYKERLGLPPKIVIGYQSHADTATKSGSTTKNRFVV
Target sequence (Q04637 whole entry, looked up, the tested form may be a part): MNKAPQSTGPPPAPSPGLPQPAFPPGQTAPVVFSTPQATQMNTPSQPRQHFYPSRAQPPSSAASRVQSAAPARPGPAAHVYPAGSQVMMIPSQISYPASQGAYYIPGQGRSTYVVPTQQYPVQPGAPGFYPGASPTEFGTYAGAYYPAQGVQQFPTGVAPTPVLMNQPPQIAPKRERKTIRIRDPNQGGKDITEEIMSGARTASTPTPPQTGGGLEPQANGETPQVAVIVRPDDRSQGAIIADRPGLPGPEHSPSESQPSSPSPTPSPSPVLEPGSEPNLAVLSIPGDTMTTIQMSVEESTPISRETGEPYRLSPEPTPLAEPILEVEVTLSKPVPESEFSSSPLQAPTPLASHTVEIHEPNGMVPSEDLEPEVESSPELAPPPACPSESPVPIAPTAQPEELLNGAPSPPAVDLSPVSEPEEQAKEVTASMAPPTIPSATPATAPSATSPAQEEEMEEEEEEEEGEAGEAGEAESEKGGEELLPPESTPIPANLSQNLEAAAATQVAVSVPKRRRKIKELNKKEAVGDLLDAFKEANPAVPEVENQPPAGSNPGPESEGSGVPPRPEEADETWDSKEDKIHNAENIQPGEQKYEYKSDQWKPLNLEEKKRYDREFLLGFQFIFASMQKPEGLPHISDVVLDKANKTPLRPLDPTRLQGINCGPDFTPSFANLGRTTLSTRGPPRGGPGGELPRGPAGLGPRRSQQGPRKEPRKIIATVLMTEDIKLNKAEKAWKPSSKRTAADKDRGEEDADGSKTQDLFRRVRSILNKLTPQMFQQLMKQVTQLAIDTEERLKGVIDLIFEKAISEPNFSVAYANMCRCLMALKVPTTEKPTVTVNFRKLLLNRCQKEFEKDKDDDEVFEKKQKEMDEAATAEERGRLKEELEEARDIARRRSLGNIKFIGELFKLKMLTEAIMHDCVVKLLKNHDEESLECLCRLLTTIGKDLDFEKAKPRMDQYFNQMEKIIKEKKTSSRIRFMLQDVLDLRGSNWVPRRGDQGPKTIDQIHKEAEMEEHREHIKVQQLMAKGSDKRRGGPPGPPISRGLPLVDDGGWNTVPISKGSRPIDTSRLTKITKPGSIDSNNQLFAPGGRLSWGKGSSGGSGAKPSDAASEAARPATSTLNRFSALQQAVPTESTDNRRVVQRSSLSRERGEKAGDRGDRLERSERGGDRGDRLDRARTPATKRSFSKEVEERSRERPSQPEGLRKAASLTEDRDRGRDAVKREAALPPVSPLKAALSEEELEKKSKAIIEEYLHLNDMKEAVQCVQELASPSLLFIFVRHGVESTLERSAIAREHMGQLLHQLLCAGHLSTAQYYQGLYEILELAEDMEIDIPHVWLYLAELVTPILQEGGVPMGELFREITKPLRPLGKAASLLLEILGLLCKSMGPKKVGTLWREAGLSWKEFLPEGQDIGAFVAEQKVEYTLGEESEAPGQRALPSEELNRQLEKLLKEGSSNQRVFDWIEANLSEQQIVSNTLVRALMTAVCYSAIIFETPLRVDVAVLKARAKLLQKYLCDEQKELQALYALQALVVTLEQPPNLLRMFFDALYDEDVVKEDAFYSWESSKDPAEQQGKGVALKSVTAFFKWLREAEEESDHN
p47phox inh: blocks human p47phox regulatory protein of NADPH oxidases | P14598 | p47phox/p22phox peptide binding, fluorescence polarization, 2 h | inhibition, % at 24.7 µM | 220,000 tested, 0.53% active;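 further: 0% = p47phox with labelled peptide and 100% = labelled peptide alone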
The depositor's hits bear a star; . = no result shown; [ ] = dose if it differs, or a comment. Most compounds without a hit are left out; they make up all but 3.4% or so of the library.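 How the source made its calls, unless noted: active means inhibition above about 30% (limit read from the data); inactive means the rest.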

SMILES | Bim-Mcl-1 | Mcl1 Noxa PPI | Mcl1-Bid inh | 14-3-3 Bad PPI | eIF4E 4G PPI | p47phox inh
CCCCC(=O)Nc1ccc(C(N)=O)cc1 | 0 | 2 | -14 | -5 | -1 | -7
CCCN(CCC)S(=O)(=O)c1ccc(C(=O)OCCN2C(=O)c3cccc4c(N5CCOCC5)ccc(c34)C2=O)cc1 | 2 | -214 | -23 | 1 | 31*[fluorescence artefact?] | -83
CN1CCN(c2ccc(NC(=O)Cc3ccccc3)cc2)CC1 | -2 | 22 | -12 | -10 | 0 | 2
N#Cc1ccsc1NC(=O)c1ccc(Cl)c([N+](=O)[O-])c1 | . | 23 | 4 | -3 | -1 | -86
CCOC(=O)CN1C(=O)S/C(=C/c2ccc(OC)c([N+](=O)[O-])c2)C1=O | 18 | 13 | -5 | -9 | 0 | -7
CCOc1cc(C=O)ccc1OS(=O)(=O)c1ccc(NC(C)=O)cc1 | -1 | 39 | 52* | 8 | 0 | -5
COCc1cccc(N2C(=O)CC(C3C=C(C)C4C(=O)N(c5cccc(COC)c5)C(=O)C4C3)C2=O)c1 (stereo not given) | 6 | -9 | -7 | -7 | -1 | -8
O=C(N1CCOCC1)N1CCC(c2nc(-c3ccc(S(=O)(=O)N4CCOCC4)cc3)no2)CC1 | -1 | 2 | -13 | 73* | 2 | 3
Cc1ccc(S(=O)(=O)N(CC#N)CC#N)cc1 | 1 | -3 | -13 | 4 | 0 | -2
CCCc1nn2c(N)c(/C=C3\C=Nc4ccccc43)c(=O)nc2s1 | -5 | 7 | -34 | 2 | -5 | -70
CCn1c(-c2ccccc2O)n[nH]c1=S | 0 | 16 | -99 | -13 | 0 | 33*
O=c1c2ccccc2nc(/C=C/c2ccc([N+](=O)[O-])o2)n1CCCO | 5 | 8 | -26 | -5 | 7 | 35*
Cc1cccc(N(CC(=O)NC2CCCC2)C(=O)c2cc3cc4cccc(C)c4nc3s2)c1C | 2 | 12 | 67* | -3 | -4 | -7
CC(=O)Oc1c(Cl)cc(Cl)cc1/C=C/c1ccc2ccccc2n1 | -2 | . | -29 | -1 | -6 | -11
O=C(c1cccn2c(=O)c3ccccc3nc12)N1CCN(Cc2ccc3c(c2)OCO3)CC1 | -2 | 11 | -29 | . | . | -10
COc1ccc(-c2nc(-n3c(C)c(C(C)=O)c(C(C)=O)c3C)sc2C)cc1 | -2 | 12 | 98* | -9 | 8 | 0
CCOC(=O)C1CCN(Cc2ccc(F)c(Br)c2)CC1 | 6 | 24 | 39 | 23 | 1 | -8
Cc1cc(C)n(-c2nc3ccccc3c(=O)n2OCc2ccc(Cl)cc2)n1 | -1 | 11 | -3 | -5 | 0 | -1
COC(=O)c1c(C)nc2ccccc2c1-c1ccccc1 | 0 | -11 | -9 | -4 | -2 | -7
O=[N+]([O-])c1cc([N+](=O)[O-])c2cccnc2c1Oc1ccccc1O | 0 | 92* | -59 | 22 | 9 | 12
O=C(O)c1ccccc1N/N=C/C1=C(N2CCOCC2)C(=C\c2ccccc2)/CC1 | . | 63* | -42 | 7 | 0 | -15
O=C(NNc1cc(N2CCOCC2)nc(N2CCOCC2)n1)c1ccc([N+](=O)[O-])cc1 | 1 | 8 | -74 | -9 | -4 | 49*
O=C(COCC(=O)N1CCOCC1)N1CCOCC1 | -2 | 8 | -21 | -15 | 3 | -4
CC(=O)Nc1cccc(NC(=O)CSc2nnnn2-c2ccc3c(c2)OCO3)c1 | . | 2 | -40 | 2 | -6 | -9
COc1ccccc1NC(=O)c1ccc(CSc2ncccn2)cc1 | 0 | -5 | -17 | -7 | -3 | 5
SMILES | Bim-Mcl-1 | Mcl1 Noxa PPI | Mcl1-Bid inh | 14-3-3 Bad PPI | eIF4E 4G PPI | p47phox inh
CC1(C)CC(=O)C(N=Nc2cc3c(cc2[N+](=O)[O-])OCCO3)=C(O)C1 | -1 | 9 | -13 | -12 | 0 | -32
CN1/C(=C/C2CC(=O)N(c3cccc4ccccc34)C2=O)C(C)(C)c2ccccc21 (stereo not given) | 0 | 54* | -38 | 9 | 2 | -56
O=C(Sc1cccc2cccnc12)c1ccc(F)cc1 | -3 | 6 | -26 | -14 | -7 | -1
COc1cc(/C=N/NC(=O)c2cccc([N+](=O)[O-])c2)cc(OC)c1O | -6 | 67* | -30 | 8 | 18 | -1
Cc1ccc(C(=O)N2c3ccccc3CC2C)o1 (stereo not given) | -4 | 3 | -41 | -3 | 5 | 41*
CCOc1ccc(N2CC(C(=O)Nc3cccc(S(=O)(=O)NC4=NCCC4)c3)CC2=O)cc1 (stereo not given) | . | 12 | -14 | -5 | 97* | -9
COc1ccc(S(=O)(=O)Nc2ccc(O)c(Sc3ncn[nH]3)c2)cc1 | -2 | 31 | -34 | -14 | -5 | 7
N#CCCN1CCCc2cc(N=Nc3ccc(C(F)(F)F)cc3)ccc21 | . | -6 | -25 | -6 | 7 | -2
COc1ccc(-c2n[nH]c(=S)n2-c2ccc3c(c2)OCCO3)cc1 | -3 | 45 | -52 | -4 | -2 | -2
CCN1C(=O)N(c2cccc3ccccc23)C(C)=CC1(C)C | -2 | 18 | -35 | -12 | 1 | -12
CCc1nnc(NC(=O)c2cc(-c3ccco3)nc3ccccc23)s1 | 1 | 82* | -31 | 0 | 24 | 1
O=C(/C=C/c1ccccc1)OCCCN=C1NS(=O)(=O)c2ccccc21 | 2 | 6 | -24 | 4 | 5 | 26
Cn1nc(N)c2c(-c3ccccc3)c(C#N)c(N)nc21 | -2 | 15 | -22 | -31 | 0 | -3
CCCCn1c(=O)[nH]c(=O)c2c1nc(-c1ccc(-c3ccccc3Br)o1)n2CC | -3 | 55* | -6 | 14 | 4 | -21
CCOC(=O)CN(C(=O)COc1nc(-c2ccccc2)cc(C)c1C#N)c1ccccc1C | . | 8 | -7 | 2 | 8 | 2
O=C(CN1C(=O)C2C3C=CC(C4CC34)C2C1=O)Nc1cnc2ccccc2c1 (stereo not given) | -3 | 0 | -9 | -2 | -1 | 5
CN1c2ccccc2N(C)C1(C)c1ccccc1 | 1 | 80* | 39 | 19 | 42*[fluorescence artefact?] | 70*
CCOc1ccc(C(C)=O)cc1N1C(=O)C2C3C=CC(C3)C2C1=O (stereo not given) | 0 | 14 | -10 | 0 | 8 | -4
Oc1ccccc1C1Nc2cccc3cccc(c23)N1 | -3 | 98* | -4 | -13 | 13 | -16
O=C(O)CCCCCn1c(SCC(=O)c2ccc(O)c(O)c2)nc2ccsc2c1=O | 1 | 18 | -29 | -1 | 10 | 3
O=C1c2ccccc2C(=O)N1CN(C(=O)COc1ccc(Cl)cc1Cl)c1cccc(F)c1 | 92* | 6 | -13 | -2 | -1 | -10
O=C(CC1Nc2c3ccccc3nc(=S)n2C1=O)NC1CCCCC1 (stereo not given) | 0 | 13 | -45 | -12 | -1 | 4
Cc1ccsc1C=Nc1ccc(O)cc1 | 0 | 47 | -24 | 20 | 11 | 1
CCOc1ccc(S(=O)(=O)n2nnc3ccccc32)cc1C(C)C | 2 | 19 | 11 | 71* | -5 | 6
C/C(=N\NC(=O)c1cccc(N/N=C(\C)c2cc(O)ccc2O)c1)c1cc(O)ccc1O | 5 | 100* | -6 | -8 | -8 | -51
